In this assay the test system is Leishmania donovani. In words: Leishmania intramacrophage assay. In kind it is functional, organism-based. Further details: scale not given: in the data most compounds retested in dose-response had high values.

The structures appear in SMILES notation. Among all 69,000 compounds or so, about 1,000 (1.4%) showed an effect of 50% or more. Only a selection was taken, and strong results are over-represented in it overall.

With `CC(C)NC(=O)[C@@H]1C[C@@H](N)CN1C(=O)CCSCc1ccccc1`, the “Percent Effect” value (30.3 µM, […]) is reported as 17.42%.
On the same count and under the same terms, next, `CCC[C@H]1CN(CCS(C)(=O)=O)C[C@@H]1NC(=O)c1cc(CC)on1`: -7.054%; `CCS(=O)(=O)NCC1OCCc2cn(CCOC)nc21` (stereo not given): 22.39%; `CNc1nc(CNC(=O)Nc2cccc(COCCOC(C)C)c2)cs1`: 10.56%.
`Cc1cc(O)n2nc(C3CCN(C(=O)c4ccccn4)CC3)cc2n1`: the “Percent Effect” value (30.3 µM, […]) is recorded as -30.04%.
On to `O=C(NCCCn1cncn1)N1CCCCCC1`, for which, for the setting “30 µM”, the “Percent Effect” value is 20.62%.
As to `CCS(=O)(=O)NCCNC(=O)c1cc(Cl)c2c(c1)OCCCO2`, the “Percent Effect” value (30 µM, 30.03 µM) is on record as 35.29%.
Regarding `COc1cccc2c1OCCCN(Cc1ncccc1C(=O)O)C2`, the “Percent Effect” value (30.3 µM, […]) is reported as -9.577%.
Consider `CN(CCCOc1ccccc1)C(=O)CN1CCc2cncnc2C1`, for which the “Percent Effect” value (30 µM, 30.03 µM) is 6.848%.
`N[C@@H]1CC[C@@H](NC(=O)c2ccccc2OC(F)(F)C(F)F)C1`: under “30.3 µM, […]”, the “Percent Effect” value is -30%.
Same read-out and setting: in the case of `Cc1noc([C@]23COC[C@H]2CN(C(=O)COC2CCCC2)C3)n1` it was 14.27%; in that of `CCOCC(=O)N1C[C@@H]2COC[C@]2(c2nc(C)no2)C1`, 46.85%; in that of `Cc1noc([C@]23COC[C@H]2CN(C(=O)Cc2ccsc2)C3)n1`, 57.44%.
On the same count and under the same terms, next, `O=C(O)C(F)(F)F.c1cc(CN2CCC3(CCOCC3COCC3CC3)CC2)co1` (stereo not given): 12%.
Turning to `Fc1cccc(N2CCCC3(CN(Cc4nccs4)CCO3)C2)c1.O=C(O)C(F)(F)F.O=C(O)C(F)(F)F` (stereo not given), the “Percent Effect” value (30.3 µM, […]) was determined as 41.24%.
`Fc1cccc(N2CCCC3(C2)CN(c2ncccn2)CCO3)c1.O=C(O)C(F)(F)F.O=C(O)C(F)(F)F` (stereo not given): the “Percent Effect” value (30 µM, 30.03 µM) is 0.139%.
Regarding `c1cncc(C2=NOC3(CCN(Cc4c[nH]c5ccccc45)CC3)C2)c1`, the “Percent Effect” value (30.3 µM, […]) turned out to be 11.25%.
The same measure, in the same setting: next, `c1ccc(C2=NOC3(CCN(Cc4c[nH]c5ccccc45)CC3)C2)cc1`: 96.36%; `CC(C)C1=NOC2(CCN(Cc3c[nH]c4ccccc34)CC2)C1`: 1.888%; `CN(C(=O)c1ccc(S(=O)(=O)NC(C)(C)C)cc1)C1(C#N)CCC1`: 6.383%.
Same read-out and setting: in the case of `CC(C)=CCN1CCC(c2nnc(CN3CCN(C)CC3)n2C)CC1` it was 50.84%.
Take `CN1CCC(c2nnc(CN3CCC(O)CC3)n2C)CC1`: the “Percent Effect” value (30 µM, 30.03 µM) is 13.07%.
As to `CN1CCN(Cc2nnc(C3CCN(CC4CC4)CC3)n2C)CC1`, the “Percent Effect” value (30 µM, 30.03 µM) stood at 36.3%.
`CCc1sc(-c2nnc(CNC(C)Cn3cccn3)o2)cc1C` (stereo not given): the “Percent Effect” value (30.3 µM, […]) was -1.714%.
On to `O=C(c1cnc(Nc2ccccc2)nc1)N1CCC(O)(CO)CC1`, for which the “Percent Effect” value (30.3 µM, […]) is -16.52%.
`CC(Cn1cccn1)NCc1cnc(N2CCCC2)nc1` (stereo not given): the “Percent Effect” value (30.3 µM, […]) is on record as 6.002%.
For the compound `c1cnn(CCNCc2cnc(N3CCCC3)nc2)c1`, the “Percent Effect” value (30.3 µM, […]) was found to be 36.96%.
On the same count and under the same terms, in the case of `c1ccc(Cn2cccn2)c(CNCc2cnc(N3CCCC3)nc2)c1` it was 54.07%.
Same read-out and setting: in the case of `O=C(O)C(F)(F)F.O=C(O)C(F)(F)F.c1coc(CN2CCCn3c(CN4CCOCC4)nnc3C2)c1` it was 2.025%; in that of `O=c1ccc(-c2cccs2)nn1CN1CCN(c2ccccn2)CC1`, 5.805%; in that of `CCNS(=O)(=O)c1cccc(CSC)c1`, 64.35%.
Consider `CSCc1cccc(S(=O)(=O)NCCO)c1`, for which the “Percent Effect” value (30.3 µM, […]) is recorded as 7.47%.
Turning to `CCN(CC)CCNS(=O)(=O)c1cccc(CSC)c1`, the “Percent Effect” value (30.3 µM, […]) is given as -28.14%.
Regarding `O=C(NCc1ccccn1)NC1CCOc2ccccc21` (stereo not given), where the note is “30 µM, 30.03 µM”, the “Percent Effect” value is listed as 24.88%.
As to `Cc1cc(CN(C)C(=O)c2ccc(F)cc2F)no1`, the “Percent Effect” value (30.3 µM, […]) is listed as -6.199%.
Still for that read-out and setting: next, `Cc1ccc(CN2CCCC(c3cnccn3)C2)s1` (stereo not given): 27.06%.
On the same count and under the same terms, in the case of `Cc1ccc(CN2CCOC(c3cnccn3)C2)s1` (stereo not given) it was 57.91%; in that of `Cc1ccc(CN2CCC(c3cnccn3)CC2)s1`, 12.08%; in that of `COc1ccc(CNC(C)c2ccc(Cl)cc2)c(OC)c1OC` (stereo not given), 11.12%.
Consider `COc1ccc(CNC(C)c2ccc(Cl)c(Cl)c2)c(OC)c1OC` (stereo not given), for which the “Percent Effect” value (30.3 µM, […]) stood at 55.53%.
For `COc1ccc(CNC(C)c2cccc(Cl)c2)c(OC)c1OC` (stereo not given), where the note is “30 µM, 30.03 µM”, the “Percent Effect” value was found to be 25.49%.
For the compound `Cc1sc2nc(CCN)nc(N3CCS(=O)(=O)CC3)c2c1C`, the “Percent Effect” value (30.3 µM, […]) stood at 0.7518%.
Turning to `Cc1sc2nc(CCN)nc(N3CCN(S(C)(=O)=O)CC3)c2c1C`, for the setting “30.3 µM, […]”, the “Percent Effect” value is reported as -0.9568%.
Still for that read-out and setting: next, `Cc1sc2nc(CCN)nc(N3CC(N4CCCCC4)C3)c2c1C`: 85.94%; `CCOC(=O)N1CCN(c2nc(CCN)nc3sc(C)c(C)c23)CC1`: 81.77%; `Cc1sc2nc(C(F)(F)F)nc(N3CCN(C)CC3)c2c1C`: 9.999%.
In the case of `Cc1sc2nc(CCN)nc(N3CCC(N4CCCC4)CC3)c2c1C`, the “Percent Effect” value (30.3 µM, […]) came out at 27.1%.
For the compound `Cc1ccc(NC(=O)N2CCOC(C)(c3cnn(C)c3)C2)c(C)c1` (stereo not given), the “Percent Effect” value (30.3 µM, […]) is 12.13%.
On to `Cc1nn(C)c(C)c1S(=O)(=O)N(C)Cc1nn(C)c(Cl)c1Cl`, for which, for the setting “30.3 µM, […]”, the “Percent Effect” value was 1.519%.
Turning to `Cc1cn2c(n1)CCC(NC(=O)c1oc(Br)cc1C)C2` (stereo not given), the “Percent Effect” value (30 µM) is 33.37%.

The record behind these values is ChEMBL document CHEMBL3988442, “University of Dundee, Small-Polar-MMV Screening Library” (2021).
